Shown are actives, neighbours in structure and some others; about 10% of the full set was active somewhere.
SARS PLP yeast – inhibitors of SARS-CoV papain-like protease in yeast | S. cerevisiae expressing SARS-CoV PLpro, growth rescue | Potency, µM (titrated, usually from 32.9 µM), for the others: at the top dose activity, positive = growth rescue, hits mostly activators | 330,000 tested, 0.19% active; also: 0% is about no effect; nearly all actives have a fitted effect of over 55% in size
NS1 inh – inhibitors of influenza NS1 protein function. 270,000 tested, 0.4% active. Potency, µM (titrated, usually from 46.1 µM), for inactives: at the top dose activity, positive = more growth; also: actives are rising curves; nearly all actives have a fitted effect of over 50% in size
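S. cerevisiae expressing influenza A NS1, grown in glucose, washed, then diluted 1:100 into pH 6.0 -URA galactose medium with 23 nl compound. Growth recovery read as OD600; NS1-free strain serves as control.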
Pf growth 96h – P. falciparum growth inhibition at 96 hours; Potency, µM (top dose mostly 28.7 µM), inactives show at the top dose activity change, negative = inhibition, hits mostly inhibitors; AID 504834; 320,000 tested, 6.9% active; P. falciparum luciferase reporter growth, 96 h; active = well fitted inhibition curve with a large enough effect; inconclusive = small, poorly fitted or top-dose-only effect, or another doubt; inactive = no such curve, though single readings can be large or run the other way; also: % is scaled to controls: 0 for no effect and ±100 for the full control effect
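Infected RBCs, 2% Hct / 0.05% parasitemia final; luciferase-reporter P. falciparum; cpd 96 h, 37 C, 5% CO2; luciferase detection reagent; luminescence.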
Pf growth 48h – P. falciparum growth inhibition at 48 hours (one generation); P. falciparum luciferase growth in erythrocytes, 48 h; Potency, µM (doses to about 28.7 µM), for inactives: at the top dose activity change, negative = inhibition, usual class: inhibitors; 310,000 tested, 5.9% active; AID 504832; active = well fitted inhibition curve with a large enough effect; inconclusive = small, poorly fitted or top-dose-only effect, or another doubt; inactive = no such curve, though single readings can be large or run the other way; also: % is scaled to controls: 0 for no effect and ±100 for the full control effect
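Luminescence readout; reporter = integrated firefly luciferase in P. falciparum. RBC culture at 2% hematocrit, 0.1% parasitemia final, 37 C/5% CO2; decreased signal taken as growth inhibition.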
* = called active by the depositor; ? = inconclusive; · = no result shown; [ ] = another dose, or the depositor's remark. Unless noted, calls follow the shape of the full dose curve. Potency is read from the fitted curve at half-maximal effect.

SMILES | SARS PLP yeast | NS1 inh | Pf growth 96h | Pf growth 48h
O=C(NC1CCCC1)C(=O)N(Cc1cccnc1)C(C(=O)NCc1ccco1)c1ccccc1F (stereo not drawn) | 0.1% | 1.8% | -26.9% | -14.8%
COc1cccc(N(CC(=O)NC2CCCCC2)C(=O)CCC(=O)Nc2nccs2)c1 | 0.6% | 20.4% | 11.7µM* | ?
COc1cc2c(cc1OC)C1O[C@](CCCCN3C(=O)c4ccccc4C3=O)(C2)OC2=C1C(=O)OC1(CCCCC1)C2 | -0.8%[6.58 µM] | 23.2% | ? | ?
N#CC/C(N)=N/Nc1nc2ccccc2nc1Cc1ccccc1 | 0.4% | ? | ? | 4.65µM*
CCOC(=O)c1c(S(=O)(=O)N2CCCCC2C)c(C)n(C)c1C (stereo not drawn) | 4.1% | -0.7% | 1.65µM* | 13.0%
COc1ccc(-n2c(C)nc(=O)c(-c3ccccc3)c2C)cc1 | -14.2% | 0.9% | 9.28µM* | -18.5%
CCn1cc(C(=O)NCCN(C)C)c(=O)c2cc(F)c(N3CCN(C)CC3)cc21 | 1.3% | -2.5% | ? | ?
C[C@@H]1CC=C[C@H]2[C@H]1C(=O)N(Cc1ccccc1)[C@H]2c1ccc(-c2ccc(F)cc2)cc1F | -4.1% | -12.8% | ? | ?
CCOC(=O)C1(C)C=C(Nc2ccc(O)cc2)C(=O)N1c1ccc(O)cc1 (stereo not drawn) | 4.7% | 1.2% | 10.4µM* | 11.7µM*
CCC(C(=O)NCc1ccco1)N(C(=O)CNS(=O)(=O)c1ccc(C)cc1)c1ccccc1OC (stereo not drawn) | 1.0% | 1.1% | 20.5% | 4.15µM*
CCCSc1ccc([C@@H]2[C@H]3C(=O)N(CC)C(=O)[C@H]3[C@]3(C(=O)OC)CCCCN23)cc1OC | -3.5% | · | 11.7µM* | 10.4µM*
COc1cccc(NC(=O)c2cccc(N3C(=O)C4CCC(C)CC4C3=O)c2)c1 (stereo not drawn) | 0.1% | -1.4% | 4.15µM* | 2.33µM*
COc1cccc(CN(C(=O)COc2ccc(C)cc2)C2CCS(=O)(=O)C2)c1 (stereo not drawn) | 3.2% | -0.3% | 22.5% | -3.6%
COc1cc(O)c(C(CCN2CCCC2)c2ccc(N(C)C)cc2)c(OC)c1 (stereo not drawn) | 0.6% | -16.0% | 3.29µM* | 2.94µM*
N#C/C(=C\c1ccccc1)C(=O)OCC(=O)N1CCCC1 | 2.5% | · | 21.5% | 9.28µM*
CC1CCC2(CC1)NC(=O)N(CC(=O)NC(=O)NC1CCCC1)C2=O (stereo not drawn) | 0.9% | -2.4% | 13.1µM* | -14.5%
CCCCN(c1ccccc1)S(=O)(=O)c1ccc2c(c1)CCN2C(=O)CCC(=O)O | -1.6% | -0.2% | 9.28µM* | ?
c1nnc(NC2=NCCCCC2)s1 | -2.7% | 3.3% | 5.86µM* | 31.0%
COc1ccc(/C=C/C(=O)Nc2cc(F)ccc2C)cc1S(=O)(=O)N1CCOCC1 | 0.7% | · | ? | 14.7µM*
O=C(NNc1c2ccccc2nc2ccccc12)c1ccccc1Cl | -4.2% | -0.7% | ? | ?
CCCCCCSc1ccc([C@@H]2[C@@H]3C(=O)N(CC)C(=O)[C@@H]3[C@]3(C(=O)OC)CCCCN23)cc1 | 0.6% | · | · | ·
Cc1nn(-c2ccccc2)c(NC(=O)c2cccs2)c(-c2ccccc2)c1=O | 5.5% | 2.0% | 7.0% | 11.9%
CC(=O)/C=C/c1ccccc1Oc1c(F)c(F)nc(F)c1F | -0.6% | 0.6% | 9.28µM* | ?
O=C(NCCC1=CCCCC1)C1CCN(S(=O)(=O)c2ccccc2C(F)(F)F)CC1 | 1.6% | · | ? | 10.4µM*
Cc1noc(-c2ccc(C(F)(F)F)cc2)c1NC(=O)Nc1ccc(Cl)cc1 | -5.2% | -34.0% | 2.62µM* | 2.62µM*
SMILES | SARS PLP yeast | NS1 inh | Pf growth 96h | Pf growth 48h
COc1ccc(C(C(=O)NC(C)(C)C)N(C(=O)CCC(=O)Nc2cc(C)on2)c2cccc(F)c2)cc1 (stereo not drawn) | -0.5% | -4.8% | 28.6% | ?
CN1CCC(OC(=O)c2cccc(Cl)c2)CC1 | 2.0% | · | ? | -4.9%
OC(CN1CCN(C(c2ccccc2)c2ccccc2)CC1)c1ccc(Br)cc1 (stereo not drawn) | 3.5% | 4.0% | 1.31µM* | ·
CCOC(=O)c1[nH]c(C)c(C(=O)N2CCN(c3ccc(F)cc3)CC2)c1C | -2.2% | 0.2% | -9.2% | ?
Cc1ccc(C)c(NC(=O)CN(C)C(=O)c2cccc(N3C(=O)CCC3=O)c2)c1 | -3.9% | · | 16.1% | 21.2%
CSCCC(NC(=O)c1ccccc1Cl)C(=O)Nc1ccc(C)c(S(=O)(=O)N2CCOCC2)c1 (stereo not drawn) | 5.9% | · | ? | 9.28µM*
CCCN(C(=O)CCOc1ccc(C(C)(C)C)cc1)c1c(N)n(Cc2ccccc2)c(=O)[nH]c1=O | 8.1% | · | ? | 2.62µM*
CC1(C)CC(=O)C2=C(C1)N=C1c3ccccc3C(=O)C1C2c1ccc(Cl)cc1 (stereo not drawn) | -7.5% | 9.2% | ? | ?
CCCN(c1ccc(OCC)cc1)S(=O)(=O)c1ccc2c(c1)CCN2C(=O)CCC(=O)O | 0.2% | -6.5% | -39.2% | ?
O=C1C(Cl)=C(Nc2ccc3cn[nH]c3c2)C(=O)c2ccccc21 | -4.6% | -38.8% | 8.28µM* | 11.7µM*
CCCCN(CCCC)CCNC(=O)c1cn(C)c2ccc(S(=O)(=O)N3CCCC3)cc2c1=O | · | 1.6% | 11.7µM* | -18.6%
Cc1cnn(-c2cc(N/N=C/c3ccccc3)ncn2)c1 | 0.5% | 2.3% | 50.5% | -2.1%
CC(=O)C12CCCCC1CC1[C@@H]3CC(C)C4=CC(=O)CC[C@]4(C)C3CC[C@@]12C (stereo partly drawn) | 0.6% | 0.7% | ? | ?
O=C(CCN1CCCCO1)N1CCCC(Nc2ccc(F)cc2)C1 (stereo not drawn) | 2.3% | 8.4% | 11.7µM* | -14.6%
CCC1Nc2ncnc(N3CCCCC3)c2N(Cc2ccccc2)C1=O (stereo not drawn) | -22.8% | · | ? | ?
COc1ccccc1CCC(=O)N(C)C1CCCN(Cc2ccccc2F)C1 (stereo not drawn) | 4.3% | 0.5% | 10.4µM* | -1.8%
Cc1ccccc1NC(=O)C1COc2ccccc2O1 (stereo not drawn) | 3.8% | 1.3% | 53.4% | 13.9%
COc1ccc(-c2cn(-c3ccc(C)c(Cl)c3)c(=S)[nH]2)cc1OC | -1.6% | 7.6% | 63.1% | 10.4µM*
Cc1ccc(NC2=C(NCCO)C(=O)c3ccccc3C2=O)cc1 | -2.6% | -13.4% | 66.6% | 5.86µM*
COc1cccc(C2CC(c3ccccc3)n3ncnc3N2)c1 (stereo not drawn) | 4.3% | -0.7% | ? | ·
COc1ccc(CCNC(=O)c2ccc3c(c2)S(=O)(=O)N=C2CCCCCN23)cc1 | 5.9% | · | ? | ?
COc1ccc(-n2nc(C(=O)NCC(=O)N3CCN(C)CC3)c3ccccc3c2=O)cc1 | 0.6% | -12.1% | 7.6% | 4.5%
O=C(N/N=C/c1ccc([N+](=O)[O-])o1)C(O)c1ccccc1 (stereo not drawn) | 0.1% | -0.3% | ? | ?
Cc1cccc([C@@H]2[C@@H]3C(=O)N(Cc4ccccc4)C(=O)[C@@H]3[C@]3(C)C(=O)N(c4ccc(C(F)(F)F)cc4)C(=O)N23)c1 | -3.3% | 8.2% | -35.6% | ?
Cc1ccc(S(=O)(=O)NCC(=O)N(CC(=O)NCC2CCCO2)Cc2ccc(Cl)cc2)cc1 (stereo not drawn) | 2.1% | -11.9% | -18.5% | -12.0%
Cc1ccc(C)c(-c2cc(C(=O)Nc3nccs3)c3ccccc3n2)c1 | -2.5% | -1.9% | 1.85µM* | ?
O=C(NCc1cccnc1)c1ccc(-c2cc(Cl)ccc2Cl)o1 | -2.7% | -8.5% | 11.7µM* | ?
COc1ccc(CP(=O)(c2ccccc2)c2ccccc2)cc1 | -11.1% | -52.8% | ? | ?

Source: PubChem (National Center for Advancing Translational Sciences (NCATS))
